# Results taken from PubChem BioAssay (EPA / NIEHS).
# Calls of active or inactive are those of the source. Rule for the calls: active = hit-call score of the fitted dose curve at least 0.9, where 1 is the maximum; inactive = score below 0.9.
# Assays:
# Settings in all cases: mRNA level, 48 h; actives raise or lower the signal
# [1] = read-out: Cytochrome P450 (CYP24A1), CYP24A1 (gene 1591); assay: LTEA_HepaRG_CYP24A1: Life Technologies and Expression Analysis (LTEA) Assay for Cytochrome P450 (CYP24A1) using HepaRG (AID 2283478)
# Summary of the method: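 mRNA of CYP24A1 quantified by TaqMan qRT-PCR (ACTB/GAPDH/POLR2A normalization) after 48 h chemical exposure of HepaRG cells, top concentration 100 uM, half-log steps, 0.5% DMSO vehicle, duplicates. Curves fitted bidirectionally against DMSO baseline.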
# [2] = read-out: Cytochrome P450 (CYP1A2), CYP1A2 (gene 1544); assay: LTEA_HepaRG_CYP1A2: Life Technologies and Expression Analysis (LTEA) Assay for Cytochrome P450 (CYP1A2) using HepaRG (AID 2283479)
# Summary of the method: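 CYP1A2 transcript measured by TaqMan qRT-PCR against three housekeeping genes after 48-hour chemical exposure of HepaRG cells. Eight-point half-log series topping at 100 uM in 0.5% DMSO, duplicates; gain or loss fitted relative to vehicle.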
# [3] = read-out: cysteine-aspartic acid protease (CASP8), CASP8 (gene 841); assay: LTEA_HepaRG_CASP8: Life Technologies and Expression Analysis (LTEA) Assay for cysteine-aspartic acid protease (CASP8) using HepaRG (AID 2283480)
# Summary of the method: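 qRT-PCR readout of CASP8 mRNA, normalized to three housekeeping genes, after 48 h chemical exposure of HepaRG cells; 8-point half-log series, top 100 uM, 0.5% DMSO vehicle. Bidirectional curve fitting against DMSO baseline.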
# [4] = read-out: Cytochrome P450 (CYP2B6), CYP2B6 (gene 1555); assay: LTEA_HepaRG_CYP2B6: Life Technologies and Expression Analysis (LTEA) Assay for Cytochrome P450 (CYP2B6) using HepaRG (AID 2283481)
# Summary of the method: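 CYP2B6 transcript level quantified by qRT-PCR against three housekeeping genes, fitted bidirectionally relative to DMSO. HepaRG cultures received chemicals for 48 h, 8-point half-log series from 100 uM in 0.5% DMSO, duplicate wells, serum-free induction medium.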
# [5] = read-out: Cytochrome P450 2C19 (Homo sapiens) (UniProt P33261); assay: LTEA_HepaRG_CYP2C19: Life Technologies and Expression Analysis (LTEA) Assay for CYP2C19 using HepaRG (AID 2283482)
# Summary of the method: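 CYP2C19 transcript levels by qRT-PCR, normalized to three housekeeping genes, in HepaRG cells after 48 h chemical exposure. Eight-point half-log series topping at 100 uM, 0.5% DMSO vehicle. Increases and decreases both fitted against DMSO.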
# CYP2C8 (gene 1558) = assay: LTEA_HepaRG_CYP2C8: Life Technologies and Expression Analysis (LTEA) Assay for CYP2C8 using HepaRG (AID 2283483)
# Summary of the method: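 HepaRG (human liver line), 48 h chemical exposure, 8-pt half-log series from 100 uM, 0.5% DMSO vehicle. Readout: CYP2C8 transcript by qRT-PCR, housekeeping-normalized. Bidirectional fit vs DMSO baseline.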
# CYP2C9 (gene 1559) = assay: LTEA_HepaRG_CYP2C9: Life Technologies and Expression Analysis (LTEA) Assay for CYP2C9 using HepaRG (AID 2283484)
# Summary of the method: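 HepaRG, 48 h dosing, 8-pt half-log series, top 100 uM, 0.5% DMSO vehicle. Read-out: CYP2C9 transcript by TaqMan qRT-PCR, housekeeping-normalized (ACTB/GAPDH/POLR2A). Gain or loss fitted vs DMSO baseline.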
# CYP2E1 (gene 1571) = assay: LTEA_HepaRG_CYP2E1: Life Technologies and Expression Analysis (LTEA) Assay for CYP2E1 using HepaRG (AID 2283485)
# Summary of the method: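 CYP2E1 transcript measured by Fluidigm qRT-PCR against three housekeeping genes in human HepaRG cells treated 48 h (top 100 uM, half-log steps, 0.5% DMSO vehicle). Gain or loss fitted relative to DMSO baseline.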
# CYP4A11 (gene 1579) = assay: LTEA_HepaRG_CYP4A11: Life Technologies and Expression Analysis (LTEA) Assay for CYP4A11 using HepaRG (AID 2283486)
# Summary of the method: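 Readout is CYP4A11 transcript level by qRT-PCR, normalized to three housekeeping genes and fitted bidirectionally against 0.5% DMSO. Human HepaRG cells were treated 48 h, in duplicate, with an 8-point half-log series topping at 100 uM.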
# Cytochrome P450 2C19 (Homo sapiens), sequence (P33261 whole entry, looked up): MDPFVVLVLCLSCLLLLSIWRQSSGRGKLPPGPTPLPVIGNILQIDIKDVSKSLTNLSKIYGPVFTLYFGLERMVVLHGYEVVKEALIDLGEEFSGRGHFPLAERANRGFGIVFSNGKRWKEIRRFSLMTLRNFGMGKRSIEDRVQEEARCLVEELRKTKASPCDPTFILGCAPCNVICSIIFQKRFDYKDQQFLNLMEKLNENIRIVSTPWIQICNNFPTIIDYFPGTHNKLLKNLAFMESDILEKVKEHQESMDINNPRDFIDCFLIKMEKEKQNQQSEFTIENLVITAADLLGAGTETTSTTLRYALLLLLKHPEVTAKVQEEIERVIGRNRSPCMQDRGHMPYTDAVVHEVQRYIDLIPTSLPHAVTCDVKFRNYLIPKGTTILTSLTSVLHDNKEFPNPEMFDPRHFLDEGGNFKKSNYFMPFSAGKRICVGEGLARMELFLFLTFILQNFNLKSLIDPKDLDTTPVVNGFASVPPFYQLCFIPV
Structure (SMILES),outcome [1],outcome [2],outcome [3],outcome [4],outcome [5],outcome (CYP2C8 (gene 1558)),outcome (CYP2C9 (gene 1559)),outcome (CYP2E1 (gene 1571)),outcome (CYP4A11 (gene 1579)),AC50 [4],AC50 [5],AC50 (CYP2C8 (gene 1558)),AC50 (CYP2C9 (gene 1559)),AC50 (CYP2E1 (gene 1571)),AC50 (CYP4A11 (gene 1579)),AC50 [2]
CCCOc1nn(C(=O)NS(=O)(=O)c2ccccc2C(=O)OC)c(=O)n1C,inactive,inactive,inactive,inactive,inactive,inactive,inactive,inactive,inactive,–,–,–,–,–,–,–
CCc1cnc(C2=NC(C)(C(C)C)C(=O)N2)c(C(=O)O)c1 (stereo unspecified),inactive,inactive,inactive,inactive,inactive,inactive,inactive,inactive,inactive,–,–,–,–,–,–,–
N#CSCSC#N,inactive,inactive,inactive,–,–,–,–,–,–,92.3 µM (active),90.8 µM (active),89.4 µM (active),66.5 µM (active),82.9 µM (active),81.5 µM (active),–
CC1(C(=O)Nc2ccc(O)c(Cl)c2Cl)CCCCC1,inactive,inactive,inactive,inactive,inactive,inactive,inactive,inactive,inactive,–,–,–,–,–,–,–
CCCSP(=O)(OCC)SCCC,inactive,inactive,inactive,–,inactive,–,inactive,–,inactive,2.48 µM (active),–,5.47 µM (active),–,25.8 µM (active),–,–
CCOP(=S)(OCC)Oc1ccc2c(C)c(Cl)c(=O)oc2c1,inactive,–,inactive,–,–,inactive,inactive,–,–,2.49 µM (active),12.6 µM (active),–,–,31.6 µM (active),50 µM (active),4.03 µM (active)
CC(Oc1cccc(Cl)c1)C(=O)O (stereo unspecified),inactive,inactive,inactive,–,–,–,–,–,inactive,2.24 µM (active),7.31 µM (active),14.4 µM (active),2.04 µM (active),4.01 µM (active),–,–
CCOC(=O)CC(SP(=O)(OC)OC)C(=O)OCC (stereo unspecified),inactive,inactive,inactive,–,inactive,inactive,inactive,–,inactive,50 µM (active),–,–,–,25.1 µM (active),–,–
CCOP(=O)(OCC)Oc1cc(C)nc(C(C)C)n1,inactive,inactive,inactive,inactive,inactive,inactive,inactive,inactive,inactive,–,–,–,–,–,–,–
CON=C(C(=O)OC)c1ccccc1CON=C(C)c1cccc(C(F)(F)F)c1,inactive,inactive,inactive,inactive,inactive,inactive,inactive,–,inactive,–,–,–,–,25.4 µM (active),–,–
CCCCN(CC)c1c([N+](=O)[O-])cc(C(F)(F)F)cc1[N+](=O)[O-],inactive,–,inactive,–,–,inactive,inactive,inactive,inactive,32 µM (active),50 µM (active),–,–,–,–,35.8 µM (active)
CN(C)C(=O)Nc1cccc(C(F)(F)F)c1,inactive,–,inactive,–,–,–,inactive,–,inactive,2.55 µM (active),16 µM (active),12.1 µM (active),–,50 µM (active),–,42 µM (active)
CSc1nc(NC(C)C)nc(NC(C)C)n1,inactive,inactive,inactive,–,–,inactive,–,–,–,1.31 µM (active),1.96 µM (active),–,85.9 µM (active),39.1 µM (active),31 µM (active),–
O=C(O)c1cc(Oc2ccc(C(F)(F)F)cc2Cl)ccc1[N+](=O)[O-],inactive,inactive,inactive,–,inactive,–,inactive,inactive,–,50 µM (active),–,8.77 µM (active),–,–,50 µM (active),–
C#CCC1=C(C)C(OC(=O)C2C(C=C(C)C)C2(C)C)CC1=O (stereo unspecified),inactive,inactive,inactive,–,inactive,inactive,inactive,–,–,12.1 µM (active),–,–,–,73.3 µM (active),49.8 µM (active),–
CNC(=O)ON=C(C)SC,inactive,inactive,inactive,inactive,inactive,inactive,inactive,inactive,inactive,–,–,–,–,–,–,–
COc1ccc(C(=CC(=O)N2CCOCC2)c2ccc(Cl)cc2)cc1OC,inactive,inactive,inactive,–,–,–,inactive,–,–,0.00252 µM (active),10.4 µM (active),10.4 µM (active),–,15.3 µM (active),59 µM (active),–
CCOP(=S)(OCC)Oc1ccc([N+](=O)[O-])cc1,inactive,–,inactive,–,–,inactive,inactive,–,inactive,0.636 µM (active),9.2 µM (active),–,–,7.92 µM (active),–,15.1 µM (active)
CCOP(=O)(SC(C)CC)N1CCSC1=O (stereo unspecified),inactive,inactive,inactive,–,inactive,inactive,inactive,–,–,2.56 µM (active),–,–,–,19.1 µM (active),17 µM (active),–
